# How the values were obtained:
# Assay in all cases: DAPPL (digital affinity profiling via proximity ligation, sequencing); 10 mM Tris-HCl pH 7.5, 50 mM NaCl, 1 mM DTT, 4% glycerol, room temperature, 30 min; GST-TFs on glutathione beads, 16-mer random dsDNA library, 0.1% formaldehyde crosslink after washing; high values mean tight binding
# FEV = target: T1, FEV (Homo sapiens, UniProt Q99581 1-238); settings: protein: recombinant; tags: N-terminal GST; dsDNA, one strand shown
# T1 sequence: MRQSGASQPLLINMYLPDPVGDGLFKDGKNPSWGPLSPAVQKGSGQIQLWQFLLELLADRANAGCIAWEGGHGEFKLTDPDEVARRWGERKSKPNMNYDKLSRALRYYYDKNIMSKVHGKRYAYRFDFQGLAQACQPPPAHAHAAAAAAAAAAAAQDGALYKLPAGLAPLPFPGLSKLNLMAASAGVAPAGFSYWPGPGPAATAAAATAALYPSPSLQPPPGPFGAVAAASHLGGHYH
# In short: (§1)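 Binding signal is each hexamer's read frequency for a factor divided by its frequency in the tag-only sample. The factors were GST-fused human transcription factors from yeast, captured on glutathione beads, DNA-barcoded and pooled with that sample. Pools were incubated with 200 nmole of a random double-stranded 16-mer DNA library in Tris/NaCl/DTT/glycerol buffer at room temperature for 30 min, then washed, crosslinked with 0.1% formaldehyde, proximity-ligated with BsaI/T4 ligase (1 h, 37 °C), PCR-amplified and sequenced on an Illumina NextSeq500.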
# ETV5 = ETV5 (Homo sapiens, UniProt P41161 1-510); settings: protein: recombinant; tags: N-terminal GST; dsDNA, one strand shown
# In short: as §1
# HSF1 = HSF1 (Homo sapiens, UniProt Q00613 1-529); settings: protein: recombinant; tags: N-terminal GST; chain copies: 3; dsDNA, one strand shown
# In short: as §1
# SPIC = target: T2, SPIC (Homo sapiens, UniProt Q8N5J4 1-248); settings: protein: recombinant; tags: N-terminal GST; dsDNA, one strand shown
# T2 sequence: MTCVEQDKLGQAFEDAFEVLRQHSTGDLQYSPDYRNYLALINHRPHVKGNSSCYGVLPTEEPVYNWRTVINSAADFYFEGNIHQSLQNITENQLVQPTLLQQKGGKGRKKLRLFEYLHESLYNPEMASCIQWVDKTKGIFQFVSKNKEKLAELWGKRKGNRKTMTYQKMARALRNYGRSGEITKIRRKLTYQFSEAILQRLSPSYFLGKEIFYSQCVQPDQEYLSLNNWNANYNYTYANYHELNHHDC
# In short: as §1
# ELF4 = ELF4 (Homo sapiens, UniProt Q99607 1-663); settings: protein: recombinant; tags: N-terminal GST; dsDNA, one strand shown
# In short: as §1
# ELK4 = target: T3, ELK4 (Homo sapiens, UniProt P28324-2 1-405); settings: protein: recombinant; tags: N-terminal GST; dsDNA, one strand shown
# T3 sequence: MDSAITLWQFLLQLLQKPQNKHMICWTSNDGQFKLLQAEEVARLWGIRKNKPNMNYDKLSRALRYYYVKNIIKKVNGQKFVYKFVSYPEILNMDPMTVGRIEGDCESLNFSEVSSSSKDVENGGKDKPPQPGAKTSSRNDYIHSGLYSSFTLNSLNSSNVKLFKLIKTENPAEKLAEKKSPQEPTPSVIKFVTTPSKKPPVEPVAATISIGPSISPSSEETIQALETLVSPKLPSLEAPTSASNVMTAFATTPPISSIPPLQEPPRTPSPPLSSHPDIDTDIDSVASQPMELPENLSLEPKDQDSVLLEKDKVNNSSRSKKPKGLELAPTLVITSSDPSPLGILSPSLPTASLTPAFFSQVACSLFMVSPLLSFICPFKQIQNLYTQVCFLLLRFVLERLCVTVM
# In short: as §1
# ETV2 = target: T4, ETV2 (Homo sapiens, UniProt O00321 1-342); settings: protein: recombinant; tags: N-terminal GST; dsDNA, one strand shown
# T4 sequence: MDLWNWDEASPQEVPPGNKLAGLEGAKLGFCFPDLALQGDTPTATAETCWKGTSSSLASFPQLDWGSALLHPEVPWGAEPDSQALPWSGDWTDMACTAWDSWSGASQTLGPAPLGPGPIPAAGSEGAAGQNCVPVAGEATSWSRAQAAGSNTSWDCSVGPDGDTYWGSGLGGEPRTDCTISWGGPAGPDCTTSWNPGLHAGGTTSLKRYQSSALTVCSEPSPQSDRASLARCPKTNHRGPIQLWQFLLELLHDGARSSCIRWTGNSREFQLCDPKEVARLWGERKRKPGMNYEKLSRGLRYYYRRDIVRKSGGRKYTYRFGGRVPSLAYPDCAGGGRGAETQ
# In short: as §1
# CRX = CRX (Homo sapiens, UniProt O43186 1-299); settings: protein: recombinant; tags: N-terminal GST; dsDNA, one strand shown
# In short: as §1
# ETV1 = ETV1 (Homo sapiens, UniProt P50549 1-477); settings: protein: recombinant; tags: N-terminal GST; dsDNA, one strand shown
# In short: as §1
# ERF = target: T5, ERF (Homo sapiens, UniProt P50548 1-548); settings: protein: recombinant; tags: N-terminal GST; dsDNA, one strand shown
# T5 sequence: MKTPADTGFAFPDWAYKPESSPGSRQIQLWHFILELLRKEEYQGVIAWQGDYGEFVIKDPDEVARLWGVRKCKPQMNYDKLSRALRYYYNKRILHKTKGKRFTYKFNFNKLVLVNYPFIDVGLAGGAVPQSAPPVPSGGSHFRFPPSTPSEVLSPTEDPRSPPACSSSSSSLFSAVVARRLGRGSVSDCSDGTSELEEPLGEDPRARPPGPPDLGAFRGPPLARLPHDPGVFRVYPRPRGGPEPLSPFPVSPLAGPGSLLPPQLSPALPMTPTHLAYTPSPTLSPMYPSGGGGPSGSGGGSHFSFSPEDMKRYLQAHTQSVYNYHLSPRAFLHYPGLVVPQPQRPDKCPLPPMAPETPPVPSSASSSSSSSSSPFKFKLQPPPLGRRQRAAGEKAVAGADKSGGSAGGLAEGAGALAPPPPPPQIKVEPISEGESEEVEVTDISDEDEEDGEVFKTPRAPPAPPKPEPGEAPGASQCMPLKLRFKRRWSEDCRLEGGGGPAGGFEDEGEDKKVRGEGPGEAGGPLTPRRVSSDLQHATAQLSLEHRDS
# In short: as §1
# ETV3L = target: T6, ETV3L (Homo sapiens, UniProt Q6ZN32 1-361); settings: protein: recombinant; tags: N-terminal GST; dsDNA, one strand shown
# T6 sequence: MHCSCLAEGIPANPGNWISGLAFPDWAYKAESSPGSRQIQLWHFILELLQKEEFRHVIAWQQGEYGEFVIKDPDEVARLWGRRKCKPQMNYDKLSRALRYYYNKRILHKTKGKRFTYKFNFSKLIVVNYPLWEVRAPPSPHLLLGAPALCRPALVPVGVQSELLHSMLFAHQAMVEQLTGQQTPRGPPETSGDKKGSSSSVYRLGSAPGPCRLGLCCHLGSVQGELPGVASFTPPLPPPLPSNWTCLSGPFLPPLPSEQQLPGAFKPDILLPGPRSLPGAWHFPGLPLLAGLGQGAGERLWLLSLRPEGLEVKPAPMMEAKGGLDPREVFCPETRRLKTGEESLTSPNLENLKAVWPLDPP
# In short: as §1
# ETS2 = target: T7, ETS2 (Homo sapiens, UniProt P15036 1-469); settings: protein: recombinant; tags: N-terminal GST; dsDNA, one strand shown
# T7 sequence: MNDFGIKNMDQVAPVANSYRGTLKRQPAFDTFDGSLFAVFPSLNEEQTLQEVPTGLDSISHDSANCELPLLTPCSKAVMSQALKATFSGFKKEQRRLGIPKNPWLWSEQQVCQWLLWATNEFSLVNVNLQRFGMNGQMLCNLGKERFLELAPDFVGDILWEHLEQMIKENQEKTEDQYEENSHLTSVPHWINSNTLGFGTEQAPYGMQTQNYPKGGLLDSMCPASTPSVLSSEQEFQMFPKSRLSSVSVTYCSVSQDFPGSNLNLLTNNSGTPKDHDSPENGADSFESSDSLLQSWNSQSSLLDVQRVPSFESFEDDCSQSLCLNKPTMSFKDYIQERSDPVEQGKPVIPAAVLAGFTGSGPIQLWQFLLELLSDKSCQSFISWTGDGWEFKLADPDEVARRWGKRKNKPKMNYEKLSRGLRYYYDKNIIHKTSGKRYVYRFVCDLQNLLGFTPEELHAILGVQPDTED
# In short: as §1
# ETV7 = target: T8, ETV7 (Homo sapiens, UniProt Q9Y603 1-341); settings: protein: recombinant; tags: N-terminal GST; dsDNA, one strand shown
# T8 sequence: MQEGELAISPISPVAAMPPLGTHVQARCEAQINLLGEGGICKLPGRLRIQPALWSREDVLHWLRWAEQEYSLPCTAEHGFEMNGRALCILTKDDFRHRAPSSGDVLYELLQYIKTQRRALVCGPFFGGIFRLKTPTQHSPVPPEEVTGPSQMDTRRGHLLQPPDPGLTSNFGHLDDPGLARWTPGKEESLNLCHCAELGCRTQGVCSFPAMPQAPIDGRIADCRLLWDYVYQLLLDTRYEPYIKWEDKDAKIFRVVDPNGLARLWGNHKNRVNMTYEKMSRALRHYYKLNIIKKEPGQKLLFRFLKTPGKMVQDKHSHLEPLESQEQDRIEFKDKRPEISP
# In short: as §1
# ETV3 = target: T9, ETV3 (Homo sapiens, UniProt P41162-2 1-143); settings: protein: recombinant; tags: N-terminal GST; dsDNA, one strand shown
# T9 sequence: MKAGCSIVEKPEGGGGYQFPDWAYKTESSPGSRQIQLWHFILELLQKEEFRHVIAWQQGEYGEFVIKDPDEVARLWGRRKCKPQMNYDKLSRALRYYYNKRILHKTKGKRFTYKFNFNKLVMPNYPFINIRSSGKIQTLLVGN
# In short: as §1
# SPDEF = target: T10, SPDEF (Homo sapiens, UniProt O95238 1-335); settings: protein: recombinant; tags: N-terminal GST; dsDNA, one strand shown
# T10 sequence: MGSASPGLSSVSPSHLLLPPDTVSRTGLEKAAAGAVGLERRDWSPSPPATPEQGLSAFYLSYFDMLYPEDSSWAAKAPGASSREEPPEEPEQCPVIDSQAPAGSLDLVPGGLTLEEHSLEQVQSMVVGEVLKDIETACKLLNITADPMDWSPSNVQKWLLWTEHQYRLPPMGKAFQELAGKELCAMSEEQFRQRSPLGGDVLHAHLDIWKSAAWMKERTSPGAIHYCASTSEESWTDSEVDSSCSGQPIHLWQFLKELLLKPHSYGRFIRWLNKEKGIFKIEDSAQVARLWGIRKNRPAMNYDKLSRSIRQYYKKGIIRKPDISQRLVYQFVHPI
# In short: as §1
# ELF5 = target: T11, ELF5 (Homo sapiens, UniProt Q9UKW6-2 1-255); settings: protein: recombinant; tags: N-terminal GST; dsDNA, one strand shown
# T11 sequence: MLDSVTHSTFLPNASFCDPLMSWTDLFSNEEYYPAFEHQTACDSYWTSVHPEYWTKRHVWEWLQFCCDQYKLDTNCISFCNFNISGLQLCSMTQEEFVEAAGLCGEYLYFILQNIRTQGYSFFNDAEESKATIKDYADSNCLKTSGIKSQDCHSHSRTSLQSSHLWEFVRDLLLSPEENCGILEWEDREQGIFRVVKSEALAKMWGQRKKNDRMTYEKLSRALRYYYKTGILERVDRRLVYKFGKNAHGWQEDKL
# In short: as §1
# ETV6 = ETV6 (Homo sapiens, UniProt P41212 1-452); settings: protein: recombinant; tags: N-terminal GST; dsDNA, one strand shown
# In short: as §1
# Chain of ELF4 (Q99607 whole entry): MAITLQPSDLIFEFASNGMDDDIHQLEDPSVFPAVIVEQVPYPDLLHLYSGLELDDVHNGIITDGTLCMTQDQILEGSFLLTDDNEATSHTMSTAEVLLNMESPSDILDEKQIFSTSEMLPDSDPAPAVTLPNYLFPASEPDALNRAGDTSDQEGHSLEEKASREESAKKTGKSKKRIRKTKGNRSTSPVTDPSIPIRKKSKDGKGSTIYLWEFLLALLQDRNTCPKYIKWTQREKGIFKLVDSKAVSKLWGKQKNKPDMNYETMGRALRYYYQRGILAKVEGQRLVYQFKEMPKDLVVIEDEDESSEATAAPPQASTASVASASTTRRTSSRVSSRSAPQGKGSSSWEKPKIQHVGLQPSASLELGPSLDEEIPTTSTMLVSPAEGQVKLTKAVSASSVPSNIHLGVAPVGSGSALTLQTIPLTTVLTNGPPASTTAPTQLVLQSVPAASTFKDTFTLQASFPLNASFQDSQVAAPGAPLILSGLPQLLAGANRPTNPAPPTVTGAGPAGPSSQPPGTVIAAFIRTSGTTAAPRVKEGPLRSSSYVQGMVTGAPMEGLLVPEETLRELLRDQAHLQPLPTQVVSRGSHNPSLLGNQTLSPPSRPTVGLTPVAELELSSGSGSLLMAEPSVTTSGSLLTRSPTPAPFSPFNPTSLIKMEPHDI
# Chain of HSF1 (Q00613 whole entry): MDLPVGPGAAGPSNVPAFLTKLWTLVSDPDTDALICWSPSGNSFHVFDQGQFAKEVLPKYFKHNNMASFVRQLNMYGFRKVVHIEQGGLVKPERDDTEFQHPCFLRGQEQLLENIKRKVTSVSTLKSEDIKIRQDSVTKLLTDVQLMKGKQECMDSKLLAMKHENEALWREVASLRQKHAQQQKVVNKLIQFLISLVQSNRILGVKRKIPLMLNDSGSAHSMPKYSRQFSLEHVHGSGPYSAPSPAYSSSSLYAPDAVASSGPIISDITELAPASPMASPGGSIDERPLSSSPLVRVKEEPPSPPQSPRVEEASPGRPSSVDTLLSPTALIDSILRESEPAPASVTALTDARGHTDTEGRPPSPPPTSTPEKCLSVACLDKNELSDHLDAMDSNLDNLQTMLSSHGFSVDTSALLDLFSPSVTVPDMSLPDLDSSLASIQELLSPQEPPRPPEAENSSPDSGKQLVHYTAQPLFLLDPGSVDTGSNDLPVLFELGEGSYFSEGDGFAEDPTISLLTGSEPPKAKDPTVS
# Chain of ETV5 (P41161 whole entry): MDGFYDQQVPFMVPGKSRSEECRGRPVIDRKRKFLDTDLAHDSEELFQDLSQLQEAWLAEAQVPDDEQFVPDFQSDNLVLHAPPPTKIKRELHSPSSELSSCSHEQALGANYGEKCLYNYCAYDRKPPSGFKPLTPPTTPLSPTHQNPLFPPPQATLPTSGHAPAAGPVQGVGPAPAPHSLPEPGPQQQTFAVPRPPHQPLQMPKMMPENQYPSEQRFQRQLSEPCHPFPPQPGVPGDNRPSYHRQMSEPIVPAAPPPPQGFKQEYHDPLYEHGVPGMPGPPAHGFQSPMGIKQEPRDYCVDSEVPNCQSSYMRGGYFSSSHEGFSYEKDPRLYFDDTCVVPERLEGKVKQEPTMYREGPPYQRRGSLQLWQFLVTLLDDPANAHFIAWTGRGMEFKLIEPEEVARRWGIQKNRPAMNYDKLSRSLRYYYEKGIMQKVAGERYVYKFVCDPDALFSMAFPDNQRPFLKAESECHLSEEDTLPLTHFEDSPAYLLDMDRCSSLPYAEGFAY
# Chain of ETV1 (P50549 whole entry): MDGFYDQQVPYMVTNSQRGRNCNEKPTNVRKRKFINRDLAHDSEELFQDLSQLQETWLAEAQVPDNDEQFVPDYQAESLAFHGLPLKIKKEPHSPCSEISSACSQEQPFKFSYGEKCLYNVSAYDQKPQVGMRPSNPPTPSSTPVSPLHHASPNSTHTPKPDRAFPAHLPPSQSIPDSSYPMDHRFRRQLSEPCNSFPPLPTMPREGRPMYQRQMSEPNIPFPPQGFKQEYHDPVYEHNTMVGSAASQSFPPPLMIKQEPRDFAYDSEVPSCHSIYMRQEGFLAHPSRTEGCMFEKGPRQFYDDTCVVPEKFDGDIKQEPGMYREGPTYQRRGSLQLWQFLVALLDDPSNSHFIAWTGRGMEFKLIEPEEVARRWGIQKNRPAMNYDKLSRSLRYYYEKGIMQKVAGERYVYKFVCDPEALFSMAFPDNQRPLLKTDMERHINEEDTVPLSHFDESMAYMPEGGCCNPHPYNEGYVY
# Chain of ETV6 (P41212 whole entry): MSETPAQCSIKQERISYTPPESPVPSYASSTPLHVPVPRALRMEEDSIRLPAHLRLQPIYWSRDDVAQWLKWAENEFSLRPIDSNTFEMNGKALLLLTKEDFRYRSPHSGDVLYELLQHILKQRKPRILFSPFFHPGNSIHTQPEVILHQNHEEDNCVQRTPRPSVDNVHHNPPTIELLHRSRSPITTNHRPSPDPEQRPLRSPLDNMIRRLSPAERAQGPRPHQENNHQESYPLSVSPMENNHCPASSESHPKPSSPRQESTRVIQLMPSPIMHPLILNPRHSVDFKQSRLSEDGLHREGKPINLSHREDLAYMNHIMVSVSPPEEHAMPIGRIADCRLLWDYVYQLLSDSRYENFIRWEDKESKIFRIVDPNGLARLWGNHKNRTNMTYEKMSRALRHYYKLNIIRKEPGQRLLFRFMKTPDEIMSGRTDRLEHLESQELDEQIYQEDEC
# Chain of CRX (O43186 whole entry): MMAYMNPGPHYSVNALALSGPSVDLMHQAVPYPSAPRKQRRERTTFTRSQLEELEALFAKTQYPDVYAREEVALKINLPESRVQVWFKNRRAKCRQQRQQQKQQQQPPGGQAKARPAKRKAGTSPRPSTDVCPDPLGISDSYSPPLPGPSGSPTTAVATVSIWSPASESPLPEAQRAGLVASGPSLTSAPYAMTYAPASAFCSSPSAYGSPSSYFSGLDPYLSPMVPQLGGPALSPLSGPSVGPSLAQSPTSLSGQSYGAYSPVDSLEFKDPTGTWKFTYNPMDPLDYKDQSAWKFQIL
Sequence,binding signal (FEV),binding signal (ETV5),binding signal (HSF1),binding signal (SPIC),binding signal (ELF4),binding signal (ELK4),binding signal (ETV2),binding signal (CRX),binding signal (ETV1),binding signal (ERF),binding signal (ETV3L),binding signal (ETS2),binding signal (ETV7),binding signal (ETV3),binding signal (SPDEF),binding signal (ELF5),binding signal (ETV6)
AGCCTA,"1.01 fold enrichment (6-mer frequency, TF over GST control)","1.09 fold enrichment (6-mer frequency, TF over GST control)","1.21 fold enrichment (6-mer frequency, TF over GST control)","1.13 fold enrichment (6-mer frequency, TF over GST control)","1.09 fold enrichment (6-mer frequency, TF over GST control)","1.17 fold enrichment (6-mer frequency, TF over GST control)","1.12 fold enrichment (6-mer frequency, TF over GST control)","1.52 fold enrichment (6-mer frequency, TF over GST control)","1.12 fold enrichment (6-mer frequency, TF over GST control)","1.12 fold enrichment (6-mer frequency, TF over GST control)","1.09 fold enrichment (6-mer frequency, TF over GST control)","1.04 fold enrichment (6-mer frequency, TF over GST control)","1.13 fold enrichment (6-mer frequency, TF over GST control)","1.1 fold enrichment (6-mer frequency, TF over GST control)",–,–,–
CTCAGA,"1.03 fold enrichment (6-mer frequency, TF over GST control)","1.14 fold enrichment (6-mer frequency, TF over GST control)","1.17 fold enrichment (6-mer frequency, TF over GST control)","1.16 fold enrichment (6-mer frequency, TF over GST control)","1.14 fold enrichment (6-mer frequency, TF over GST control)","1.01 fold enrichment (6-mer frequency, TF over GST control)","1.18 fold enrichment (6-mer frequency, TF over GST control)","1.27 fold enrichment (6-mer frequency, TF over GST control)","1.1 fold enrichment (6-mer frequency, TF over GST control)","1.21 fold enrichment (6-mer frequency, TF over GST control)","1.06 fold enrichment (6-mer frequency, TF over GST control)","1.02 fold enrichment (6-mer frequency, TF over GST control)",–,"1.01 fold enrichment (6-mer frequency, TF over GST control)","1.11 fold enrichment (6-mer frequency, TF over GST control)","1.03 fold enrichment (6-mer frequency, TF over GST control)","1.13 fold enrichment (6-mer frequency, TF over GST control)"
GAATAC,–,"1.01 fold enrichment (6-mer frequency, TF over GST control)","1.16 fold enrichment (6-mer frequency, TF over GST control)","1.06 fold enrichment (6-mer frequency, TF over GST control)","1.01 fold enrichment (6-mer frequency, TF over GST control)","1.05 fold enrichment (6-mer frequency, TF over GST control)","1.05 fold enrichment (6-mer frequency, TF over GST control)",–,"1.09 fold enrichment (6-mer frequency, TF over GST control)","1.11 fold enrichment (6-mer frequency, TF over GST control)","1.01 fold enrichment (6-mer frequency, TF over GST control)","1.02 fold enrichment (6-mer frequency, TF over GST control)","1.01 fold enrichment (6-mer frequency, TF over GST control)","1.07 fold enrichment (6-mer frequency, TF over GST control)","1 fold enrichment (6-mer frequency, TF over GST control)","1.03 fold enrichment (6-mer frequency, TF over GST control)","1.03 fold enrichment (6-mer frequency, TF over GST control)"

# — publication PMC7862700, “An all-to-all approach to the identification of sequence-specific readers for epigenetic DNA modifications on cytosine”
